Results as given in PubChem BioAssay (NCATS).
Results filed as inconclusive are left out. Values without a mark were called inactive. Activity calls are given as the source filed them. Calls follow the shape of the dose curve; as a rule, active = well fitted cell-killing curve with a large enough effect; inconclusive = small, poorly fitted or top-dose-only effect; inactive = flat fitted curve, though single readings scatter.

Assay: Cell Viability - LYMP2-019 (AID 973); also: nearly all actives have a fitted effect of over 55% in size;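 as to activity change, negative = cytotoxicity: 0% = DMSO alone and full effect = 92 µM tetraoctylammonium bromide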
Settings: LYMP2-019 lymphoblastoid cell line viability; series mostly up to 92.2 µM; activity change, negative = cytotoxicity: at the top concentration
Description: NIH Chemical Genomics Center [NCGC]
NIH Molecular Libraries Screening Centers Network [MLSCN]
National Institutes of Environmental Health Sciences [NIEHS]
National Toxicology Program [NTP]
We have developed a 1536-well cell-based assay for quantitative high throughput screening (qHTS) against a number of cell lines to determine in vitro cytotoxicity of small molecules. This particular assay uses a human lymphoblastoid cell line (LYMP2-019) purchased from Coriell Institute for Medical Research.
NCGC Assay Protocol Summary:
The CellTiter-Glo luminescent cell viability assay (Promega) is a homogeneous method to measure the number of viable cells in culture. The end point readout of this assay is based on quantitation of intracellular ATP, an indicator of metabolic activity, using the luciferase reaction. Luciferase catalyzes the oxidation of beetle Luciferin to oxyluciferin and light in the presence of ATP. The luminescent signal is proportional to amount of ATP present.
Using the CellTiter-Glo luminescent cell viability assay, the amount of cellular ATP was measured in the lymphoblastoid cell line with complete culture medium following compound treatment for 24 hours. The assay was performed in opaque white Kalypsys 1536-well plates. In the screen, tetraoctylammonium bromide was used as positive control. Library compounds were measured for their ability to cause acute toxicity in the cell line, as reflected by a decrease in intracellular ATP levels, in a concentration-dependent manner. […] AC50 values were determined from concentration-response data modeled with the standard Hill equation.
qHTS protocol for CellTiter Glo lymphoblastoid cellular assay
[Step] [Parameter] [Value] [Description]
1. Reagent; 5 uL; 2500 lymphoblastoid cells/well
2. Time; 5 hr; 37 C incubation
4. Controls; 23 nL; Tetraoctylammonium bromide 6.4pM to 92 uM
5. Time; 24 hr; 37 C incubation
6. Reagent; 5 uL; CellTiter Glo reagent
7. Time; 30 min; Room Temperature
8. Detection; Luminescence; Viewlux plate reader
Keywords: cell viability, cytotoxicity, lymphoblastoid cell line, luminescence, NTPHTS, NTPHTS_NCGC, NIEHS, DSSTox, MLSMR, MLSCN, NIH Roadmap, qHTS, NCGC
Potency is read from the fitted curve at half-maximal effect.

| SMILES | activity change, negative = cytotoxicity | Potency |
| --- | --- | --- |
| C=Cc1cccc(C)c1 | -1.67% | – |
| CCCCCCCCOc1ccc(C(=O)O)cc1 | -15.4% | – |
| Nc1ccc(N=Nc2ccccc2)c(N)c1 | -12.3% | – |
| C=C(C#N)C(=O)OCC | -21.1% | – |
| COc1cc(-c2ccc(N=C=O)c(OC)c2)ccc1N=C=O | -4.41% | – |
| COc1ccc([N+](=O)[O-])cc1N | -3.31% | – |
| CCCCCCCCC1CO1 (stereo not given) | -5.06% | – |
| CCOc1ccc2nc(N)sc2c1 | -4.55% | – |
| CC(C)OCC1CO1 (stereo not given) | -11.5% | – |
| CC(C)(C)C(=O)C1C(=O)c2ccccc2C1=O | -21.4% | – |
| CCCCOC(=O)COc1ccc(Cl)cc1Cl | -15.7% | – |
| Brc1cc(Br)c(Oc2cc(Br)c(Br)cc2Br)cc1Br | -5.41% | – |
| Cc1ccc(O)c(N)c1 | – | 39.8 µM (active) |
| c1cc2c3c(c1)ccc1cccc(c13)C2 | -25.6% | – |
| Cc1ccc(S(N)(=O)=O)cc1 | 2.33% | – |
| CCC(Cl)CC(Cl)C(Cl)C(Cl)C(Cl)C(C)Cl (stereo not given) | -5.65% | – |
| C[Si](C)(C)Cl | -8.89% | – |
| Oc1cc2c(cc1O)[C@H]1c3ccc(O)c(O)c3OC[C@@]1(O)C2 | – | 39.8 µM (active) |
| O=C1OC(=O)c2ccccc21 | -14.2% | – |
| c1ccc2c(c1)ccc1ccccc12 | -12.5% | – |

| SMILES | activity change, negative = cytotoxicity | Potency |
| --- | --- | --- |
| Cc1ccc2ccc3cccc4ccc1c2c34 | -7.5% | – |
| CC(CCC(=O)O)(c1ccc(O)cc1)c1ccc(O)cc1 | -11.3% | – |
| O=CC(=O)c1ccccc1 | -28% | – |
| NC(=O)Nc1nc2ccccc2[nH]1 | -3.78% | – |
| CC(=O)CC(=O)Nc1ccccc1 | -7.21% | – |
| CCOC(=O)C1OC1c1ccccc1 (stereo not given) | -6.14% | – |
| Cc1cc(-c2ccc(N=Nc3cc(S(=O)(=O)O)c4ccccc4c3N)c(C)c2)ccc1N=Nc1cc(S(=O)(=O)O)c2ccccc2c1N | -29.7% | – |
| Cc1ccc(N)cc1[N+](=O)[O-] | -3.27% | – |
| NC(=O)c1ccc([N+](=O)[O-])cc1 | 7.84% | – |
| COc1ccc(C)cc1N | -9.56% | – |
| Cc1cccnc1 | -7.39% | – |
| Cc1cc2nc(N)sc2cc1C | -15.8% | – |
| C/C=C/C=C/C=O | – | 39.8 µM (active) |
| CC(/C=C/C=C(C)/C=C/C(=O)O)=C\C=C\C=C(C)\C=C\C=C(C)\C=C\C(=O)O | -27.1% | – |
| CCCCC(CC)COC(=O)COc1ccc(Cl)cc1Cl (stereo not given) | -0.63% | – |
| N=C1C=CC(=C(c2ccc(N)cc2)c2ccc(N)cc2)C=C1 | – | 7.94 µM (active) |
| CN(C)c1ccc(Cc2ccc(N(C)C)cc2)cc1 | -24.5% | – |
| c1ccc(Nc2cccc3ccccc23)cc1 | -1.29% | – |
| CCCCCCN | 2.42% | – |
| c1ccc(CSCc2ccccc2)cc1 | 1.07% | – |
